About 2,600 (16%) of roughly 16,000 compounds were called active. Inconclusive results (about 20%) are left out. The call rests on the fitted dose curve; in most records, active means well fitted curve in the direction sought with a large enough effect; inconclusive means small, poorly fitted or top-dose-only effect, or effect the other way; inactive means no such curve, though single readings can be large or run the other way. The list is a sample of the results.
molecular target: Cytochrome P450 2D6 (Homo sapiens) (UniProt P10635); assay: Cytochrome panel assay with activity outcomes; conditions: recombinant CYP, pro-luciferin dealkylation, luminescence, p450-cyp2d6; series mostly up to 57.1 µM; activity, negative = inhibition: at the top concentration
On the % scale 0 is the no-effect control and ±100 the full control effect.

Sequence of Cytochrome P450 2D6 (Homo sapiens) (P10635 whole entry, looked up): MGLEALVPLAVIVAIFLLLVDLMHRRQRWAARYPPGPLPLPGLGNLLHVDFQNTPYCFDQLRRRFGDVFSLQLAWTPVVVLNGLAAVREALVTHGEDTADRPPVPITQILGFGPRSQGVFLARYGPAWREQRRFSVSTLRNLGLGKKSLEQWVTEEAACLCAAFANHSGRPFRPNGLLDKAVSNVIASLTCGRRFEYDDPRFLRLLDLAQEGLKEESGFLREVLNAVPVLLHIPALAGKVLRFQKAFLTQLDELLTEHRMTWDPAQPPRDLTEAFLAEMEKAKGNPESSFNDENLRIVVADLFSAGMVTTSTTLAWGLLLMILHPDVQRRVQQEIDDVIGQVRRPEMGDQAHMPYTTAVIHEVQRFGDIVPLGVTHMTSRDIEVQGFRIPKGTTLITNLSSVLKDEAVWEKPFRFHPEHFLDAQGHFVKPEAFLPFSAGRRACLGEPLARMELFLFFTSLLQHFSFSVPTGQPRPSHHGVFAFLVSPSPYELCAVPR

Compound	AC50	activity, negative = inhibition
COc1cccc(-c2cc(NCCc3c[nH]c4ccc(OC)cc34)ncn2)c1	15.8 µM (active)	–
COc1cc(OC)c2c(c1Cl)O[C@@]1(C2=O)[C@H](C)CC(=O)C[C@@H]1OC	inactive	–
CC(=O)NCCNc1ncncc1-c1ccc(N(C)C)cc1	–	-9.12% (inactive)
COc1cccc(/C=N/NC(=O)C(=O)NCc2cccnc2)c1	–	21.5% (inactive)
CCCNC(=O)OC[C@@H]1O[C@H](CCON=C(C)C)C=C[C@@H]1Oc1ccc(OC)cc1	–	-7.52% [at 11.4 µM] (inactive)
O=C(NCCCN1CCN(C2CCCCC2)CC1)Nc1ccccc1C(F)(F)F	5.01 µM (active)	–
NC(N)=[N+]1CCc2ccccc2C1	–	-16.2% (inactive)
CCOC(=O)n1c(=O)n(Cc2c(Cl)cccc2Cl)c2ccccc21	–	-12.5% (inactive)
C[N@@+]1(Cc2ccc(Cl)c(Cl)c2)CCC[C@@H]1c1ccc[n+](Cc2ccc(Cl)c(Cl)c2)c1	3.16 µM (active)	–
O=c1c2c(-c3ccc(Cl)cc3)csc2nc2n1CCC2	–	-19.4% (inactive)
Cc1cc2c(nc1C)CCCN2C[C@@H](O)CN1CCN(C)CC1	–	-5.57% [at 11.4 µM] (inactive)
CC[N+](CC)(CC)CCOc1ccc(/C=C\c2ccccc2)cc1	7.94 µM (active)	–
Nc1nc(Br)c2c(F)cccc2c1-c1ccc(F)cc1	–	-11.7% (inactive)
O=c1c(-c2cc(F)cc(F)c2)nc2cnc(N3CCOCC3)nc2n1C[C@H]1CCCO1	–	5.97% (inactive)
CCCC1C(=O)N(c2ccccc2)C1c1ccccc1 (stereo unspecified)	–	3.57% (inactive)
Cc1ccccc1-c1ccc2ncnc(N(C)C)c2c1	20 µM (active)	–
Cn1c(=O)c2c(ncn2C[C@@H](O)CO)n(C)c1=O	–	0.0743% [at 25.6 µM] (inactive)
CC(C)(C[C@@]1(C)NC(=O)NC1=O)OCc1ccccc1	–	1.81% [at 11.4 µM] (inactive)
CN(Cc1ccco1)c1ncnc2ccc(-c3cccc(NS(C)(=O)=O)c3)cc12	20 µM (active)	–
S=c1[nH]nc(C2CCCCC2)n1/N=C/c1cccs1	2.24 µM (active)	–
Cc1cn(CC[C@H](N)C(=O)O)c(=O)[nH]c1=O	–	-3.77% [at 11.4 µM] (inactive)
CCN(CC)S(=O)(=O)c1ccc(C(=O)NC2=C(C(=O)OC)SCC2)cc1	–	-14.5% (inactive)
CC(C)(C)N1C(=O)[C@@H]2[C@H]3C(=CC[C@H]2C1=O)C(=O)[C@H]1O[C@H]1[C@H]3O	–	11.6% [at 11.4 µM] (inactive)
COc1ccc(S(=O)(=O)NC2(C(F)(F)F)N=C3SCCN3C2=O)cc1 (stereo unspecified)	–	8.37% (inactive)

Compound	AC50	activity, negative = inhibition
CCCCN(C)C(=O)c1coc(=O)c2ccccc12	–	23.8% (inactive)
O=C(Nc1nc(-c2ccccc2)cs1)c1ccc(Br)o1	–	-26.9% (inactive)
CCN1CCc2nc(NC(=O)CC(c3ccccc3)c3ccccc3)sc2C1	0.316 µM (active)	–
COc1ccc(-c2cc(C(=O)NCc3cccnc3)no2)cc1OC	–	-16.4% (inactive)
CCCCOc1ccc(C(=O)CCN2CCCCC2)cc1	5.01 µM (active)	–
Cc1ccnc(NS(=O)(=O)c2ccc(NC(=O)C3CCCNC3=O)cc2)n1 (stereo unspecified)	–	8.52% (inactive)
O=C(O)[C@@H]1[C@@H]2C[C@@H]3[C@@H](OC(=O)[C@@H]31)[C@H]2Br	–	0.593% [at 11.4 µM] (inactive)
COc1cccc(Nc2ncc3nc(-c4ccc(F)cc4)c(=O)n(CCC#N)c3n2)c1	–	-3.04% (inactive)
CC(=O)Nc1ccc(NCN2C(=O)C3C4CCC(C4)C3C2=O)cc1 (stereo unspecified)	–	19.6% (inactive)
O=C(O)[C@@H]1[C@@H]2C[C@H]([C@@H](Br)[C@H]2N2C(=O)CCC2=O)[C@@H]1C(=O)O	–	-2.86% [at 11.4 µM] (inactive)
Cc1noc(C)c1-c1nccc(Nc2ccc(F)cc2)n1	–	4.6% (inactive)
O=c1c(C=Nc2cccc(C(F)(F)F)c2)c[nH]n1-c1cccc(Cl)n1	–	-18.9% (inactive)
CCC(C)NS(=O)(=O)c1ccc(NC(=O)CCC2CCCCC2)cc1 (stereo unspecified)	–	-5.09% (inactive)
COC(=O)[C@H](N)Cc1ccc(Cl)cc1	–	-5.04% (inactive)
Cn1c(=O)c(-c2ccccc2)nc2cnc(N3CCNCC3)nc21	–	-5.95% (inactive)
C[C@@H](C(=O)Nc1ccc2ccccc2c1)[C@H]1C[C@]1(C)[C@H](NC(=O)c1cnccn1)c1ccccc1	0.1 µM (active)	–
COc1cc2c(cc1NC(=O)Nc1ccccc1)oc1ccccc12	10 µM (active)	–
Cc1cccc(C)c1OC1(c2ccccc2)OC(=O)c2ccccc21 (stereo unspecified)	–	-23.2% (inactive)
COc1cccc(-c2nc(NCc3cccs3)c3ccccc3n2)c1	12.6 µM (active)	–
CCN(C(=O)CSc1nc2cc(C(=O)OC)ccc2c(=O)n1Cc1ccco1)c1cccc(C)c1	–	-23.1% (inactive)
O=C(COc1ccccc1-c1ccccc1)N/N=C/c1cccc2ccccc12	–	-20.7% (inactive)
CCOC(=O)c1ccc(Nc2nc(=O)c3cccnc3s2)cc1	–	14.5% (inactive)
N#C/C(=C\c1cc([N+](=O)[O-])c(N2CCCCC2)cc1N1CCCCC1)c1nn(-c2ccccc2)c(N)c1C#N	–	27.3% (inactive)
Cc1cc(C)c(C#N)c(SCC(=O)C(C)(C)C)n1	–	-2.76% (inactive)

Compound	AC50	activity, negative = inhibition
C=CC(=O)NC(C)(C)Cc1ccccc1	–	-1.92% (inactive)
c1ccc(CNc2ncncc2-c2ccoc2)cc1	20 µM (active)	–
O=[N+]([O-])c1ccc2nc(-c3ccc(Cl)cc3)n(OCc3ccccc3)c2c1	–	-6.03% (inactive)
CC(=O)c1c(O)cc(=O)n(-c2ccccc2)c1-c1cccc2ccccc12	–	-2.04% (inactive)
CSc1nc(C2CC2)cc(-c2cccs2)c1C#N	–	-8.47% (inactive)
O=[N+]([O-])c1ccc(Nc2nc(N/N=C\c3ccc4c(c3)OCO4)nc(N3CCCCC3)n2)cc1	inactive	–
CC(=O)NNC(=O)C(O)(c1ccccc1)c1ccccc1	–	4.64% (inactive)
COc1ccc(OC(=O)c2ccncc2)cc1	–	-16.3% (inactive)
CCc1cccc2c(C=C(C#N)C#N)cn(CC(=O)N3CCCCC3)c12	–	6.92% (inactive)
COc1ncc2nc(-c3cn(C)c4ccccc34)c(=O)n(CCC#N)c2n1	inactive	–
CN(C(=O)C(Cl)Cl)c1ccc(OC(=O)c2ccco2)cc1	inactive	–
Cc1cc2c(c(=O)o1)[C@@H](O)[C@H]1O[C@@H]1C2=O	–	3.46% [at 11.4 µM] (inactive)
COc1ccc(CCn2c(=N)c(C(=O)NCc3ccco3)cc3c(=O)n4ccccc4nc32)cc1	1.12 µM (active)	–
O=C(NC1CCCCC1)C1CC=CCC1C(=O)OCC(Cl)=C(Cl)Cl (stereo unspecified)	–	-29.9% (inactive)
COC(=O)c1ccc(NC(=O)c2ccccc2)o1	–	12.2% (inactive)
CN1CC[C@@]2(CCCN(C(=O)c3cccn3C)C2)C1	–	-2.76% (inactive)
CCOc1ccccc1NC(=O)C1=C(C)NC(=O)NC1c1cccc(OC)c1OC (stereo unspecified)	–	-5.38% (inactive)
O=C(Nc1cccnc1)C1COc2ccccc2O1 (stereo unspecified)	–	-8.2% (inactive)
Cc1ccc2c(c1)N(CCC(=O)NCCN1CCOCC1)C(=O)CO2	–	-18.8% (inactive)
COc1ccc2c(c1)N(CC[C@H]1CCCCN1C)c1ccccc1S2	0.0501 µM (active)	–
COc1cccc(-c2cc(C(F)(F)F)n3ncc(S(=O)(=O)c4ccccc4)c3n2)c1	–	2.47% (inactive)
Cn1c(=O)c2[nH]c(CCCCC(=O)O)nc2n(C)c1=O	–	-13.7% [at 11.4 µM] (inactive)
Cc1ccc(OC(=O)c2cccc(C(=O)Oc3ccc(C)cn3)n2)nc1	–	-6.82% (inactive)

— PubChem BioAssay AID1851 (National Center for Advancing Translational Sciences (NCATS), 2009)
